From PubChem BioAssay (NCI)
About 83,000 compounds went through this panel and 20% of them were active in at least one assay; those are over-represented in the sample as a whole.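 Assay: single dose, 48 h. Readout: percent growth (0 = no net growth; negative = cell death). Active: <10.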 Unmarked numbers belong to inactive results. Calls of active or inactive are those of the source.

Experiments:
Experiment in all cases: NCI-60 one-dose screen, 48 h (100 = growth as untreated, 0 = no growth, -100 = all killed)
Conditions in all cases: 10 µM unless noted
HCT-15 colon = tested on: HCT-15 colon
HT29 colon = tested on: HT29 colon
SNB-19 CNS = tested on: SNB-19 CNS
U251 CNS = tested on: U251 CNS
PC-3 prostate = tested on: PC-3 prostate
SK-MEL-5 melanoma = tested on: SK-MEL-5 melanoma
UACC-62 melanoma = tested on: UACC-62 melanoma
LOX IMVI melanoma = tested on: LOX IMVI melanoma
SK-MEL-28 melanoma = tested on: SK-MEL-28 melanoma
SK-MEL-2 melanoma = tested on: SK-MEL-2 melanoma
EKVX NSCLC = tested on: EKVX NSCLC
SN12C renal = tested on: SN12C renal
UO-31 renal = tested on: UO-31 renal
TK-10 renal = tested on: TK-10 renal
A498 renal = tested on: A498 renal
CCRF-CEM leukemia = tested on: CCRF-CEM leukemia
MOLT-4 leukemia = tested on: MOLT-4 leukemia
ACHN renal = tested on: ACHN renal
CAKI-1 renal = tested on: CAKI-1 renal
SNB-75 CNS = tested on: SNB-75 CNS

SMILES	growth (HCT-15 colon)	growth (HT29 colon)	growth (SNB-19 CNS)	growth (U251 CNS)	growth (PC-3 prostate)	growth (SK-MEL-5 melanoma)	growth (UACC-62 melanoma)	growth (LOX IMVI melanoma)	growth (SK-MEL-28 melanoma)	growth (SK-MEL-2 melanoma)	growth (EKVX NSCLC)	growth (SN12C renal)	growth (UO-31 renal)	growth (TK-10 renal)	growth (A498 renal)	growth (CCRF-CEM leukemia)	growth (MOLT-4 leukemia)	growth (ACHN renal)	growth (CAKI-1 renal)	growth (SNB-75 CNS)
CCN(CC)CCOC(=O)N1c2ccccc2Sc2ccccc21	102%	75.9%	97.8%	91.8%	68.8%	94.2%	91%	96.7%	101%	97.9%	106%	101%	87.9%	88.2%	97.1%	69.1%	96.1%			
CC(C)N(CCOC(=O)Nc1ccccc1Cl)C(C)C	108%	97.1%	98.6%	98.8%	74%	97.5%	96.4%	101%	110%	104%	99.7%	99.1%	85.1%	108%	109%	83.7%	88.6%			
COc1cc2c(c(OC)c1OC)C(=O)/C(=C/c1cc(C)c(O)c(C)c1)S2	25.4%	82.4%	39.2%	33%	30.9%	4.33% (active)	50.8%	26.4%	59.3%		43.9%	45.6%	33%	59.2%		25%	33.9%	45.8%	26.3%	
Cl.Fc1c[c-]c(-c2ccccn2)c(F)c1.[Pt].c1ccc(P(c2ccccc2)C([PH+](c2ccccc2)c2ccccc2)[PH+](c2ccccc2)c2ccccc2)cc1	56.1%	11.8%	27.1%	16.4%	7.49% (active)	-91% (active)	23.2%	11.7%	34.4%	7.06% (active)	20.8%	11.2%	-5.69% (active)	24.3%		17.3%	13.2%	17.5%	-1.81% (active)	
CCCCCCNCc1cc(C(C)(C)C)cc(CNCCCCCC)c1O	-59.6% (active)	-86% (active)	9.11% (active)	-88.4% (active)	6.77% (active)	-98.2% (active)	-85.3% (active)	-88.8% (active)	-88.8% (active)	-7.07% (active)	-47.9% (active)	-42.2% (active)	-80.7% (active)	-80.4% (active)	-7.12% (active)	-10.4% (active)	-14.8% (active)	-84.2% (active)	16.7%	
Cc1nc(-c2ccccc2)cc2c(O)c(C(=O)N/N=C/c3ccc(N(C)C)cc3)[nH]c(=O)c12	83.1%	72.9%	117%	41.8%		83.4%	97.3%	75.8%	80.2%	99.7%	82.5%	82%	84.2%	88.8%	93.9%	96.7%	22.9%	67.5%	99.4%	
N#Cc1c(N)nc2c(nnn2-c2cccc(Br)c2)c1N	104%	102%	95.9%	93%	91.6%	96.4%	95.6%	102%	117%	103%	43.6%	93.4%	72.8%	119%	105%	97.9%	83.3%	99%	98.1%	
CCN(CC)N=Nc1nn(C(=O)Nc2ccc(Cc3ccccc3)cc2)c2ccc(Cl)cc12	43.6%	61.8%	67.2%	93.4%	69.6%	56.6%	8.7% (active)		70.8%	72.9%		83.1%	65.6%	83.5%	87.9%	62.5%		28.1%	65.9%	
Clc1ccc(-c2nnc(Cn3ccnc3)o2)cc1	94.2%	102%	95.5%	106%	97.2%	112%	90.2%	112%	106%		104%	90.1%	87%	128%	96.1%	107%	96.5%	98.9%	82.3%	
O=S(=O)(Cc1ccccc1)c1nc2ccccc2s1	33.3%	25.6%	97.1%	92.1%	79.5%	67.4%	71.1%	10.8%	93.8%	57.7%	99.3%	35.5%	49.9%	98%	111%	15.4%	14.1%			
COc1cc2cc(Oc3ccc(NC(=O)Nc4cc(C(F)(F)F)cc(C(F)(F)F)c4)cc3)c(C)nc2cc1OCCN1CCCCC1	-82.4% (active)	-64.8% (active)		-69.3% (active)	-45.2% (active)	-49.9% (active)	-84.9% (active)	-99.1% (active)	-95.5% (active)	-35.6% (active)	-73.1% (active)	-92.6% (active)	-98.9% (active)	-72.4% (active)		-26.7% (active)	-44.4% (active)	-100% (active)	-76.7% (active)	
NC(=O)c1c(NC(=O)c2ccccn2)sc2c1CCC(=O)C2	13.4%	68%		13.6%	10.7%	-19.5% (active)	-3.06% (active)	21.6%	39.9%	37.8%	33.8%	25.9%	4.56% (active)	38.3%	86.1%	12.7%	81.6%	5.89% (active)	-2.09% (active)	
CCCCCCN(CCCCCC)CC(O)c1cccc2ccc(Cl)cc12 (stereo not drawn)		15.9%		55.2%	37.1%	61.8%	51.4%	34.7%	87.9%	46.6%	77.2%		47.9%	79.2%	67.3%	67.6%	37.8%	50.8%	25.3%	116%
Nc1c(C(=O)Nc2ccccc2)sc2nc3c(cc12)CCCCCC3		-9.08% (active)		9.62% (active)	31.8%	9.45% (active)		35.1%	27.8%	9.7% (active)			16.6%	36.3%	-0.375% (active)	6.81% (active)	18.3%	26.5%	42%	4.5% (active)
NS(=O)(=O)c1cn(-c2ncnc3nc[nH]c23)ccc1=O		101%	97.2%	102%	96.1%	97.6%	89.7%	99.9%	105%	95.4%	97.8%	92.4%	78.2%	94.5%	89.1%	94.1%	99.5%	99.2%		75.4%
O=C(O)CC1Sc2ccccc2NC1=O (stereo not drawn)		129%	108%	103%	92.1%	175%	105%	96.4%	126%		113%	102%	86.3%	149%	124%	107%	92.5%	95.5%	72.8%	94%
C=CCO[C@H]1CO[C@H]2[C@@H]1OC[C@@H]2Oc1ccc(Nc2ccnc(Nc3ccc(O[C@H]4CO[C@H]5[C@@H]4OC[C@@H]5OCC=C)c(Cl)c3)n2)cc1Cl		-5.18% (active)	-90.3% (active)	-59.5% (active)	14%		-92.2% (active)	-95% (active)	-80.3% (active)		-71% (active)	-95.5% (active)	-91.3% (active)	-54.4% (active)	95.6%	-9.75% (active)	-39.3% (active)	14.5%	-7.16% (active)	0.0674% (active)
CCOC(=O)c1c(C)[nH]c(C(=O)CCC(=O)OC)c1C		86.7%	106%	99.9%	81.2%	106%	101%	103%	111%	83.1%	95.2%	110%	92.7%	84.3%	119%	92.8%	93%			106%
